Active and inactive are the calls of the source. The call rests on the fitted dose curve.
What was measured:
Assay in all cases: Confirmatory Screen for Target Class Profiling of Small Molecule Inhibitors of Methyltransferases (AID 1745852); on activity change, negative = inhibition: on the % scale 0 is the no-effect control and ±100 the full control effect
[1] = target: Catechol O-methyltransferase (Homo sapiens) (UniProt P21964); details: MTase-Glo luminescence, SAH detection, recombinant enzyme; measured here: COMT max response; stronger effect = lower value
Chain of Catechol O-methyltransferase (Homo sapiens) (P21964 whole entry, looked up): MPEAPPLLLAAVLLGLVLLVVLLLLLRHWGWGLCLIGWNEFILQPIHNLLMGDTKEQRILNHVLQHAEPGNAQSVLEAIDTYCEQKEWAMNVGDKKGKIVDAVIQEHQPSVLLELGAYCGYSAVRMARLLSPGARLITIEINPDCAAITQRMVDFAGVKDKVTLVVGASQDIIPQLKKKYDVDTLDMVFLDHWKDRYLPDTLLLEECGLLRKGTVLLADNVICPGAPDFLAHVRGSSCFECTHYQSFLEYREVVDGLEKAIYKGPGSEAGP

[2] = target: Guanidinoacetate N-methyltransferase (Homo sapiens) (UniProt Q14353); details: MTase-Glo luminescence, SAH detection, recombinant enzyme; activity change, negative = inhibition: at 57.3 µM (top of the series) unless noted; series mostly up to 57.3 µM
[3] = target: Nicotinamide N-methyltransferase (Homo sapiens) (UniProt P40261); details: MTase-Glo luminescence, SAH detection, recombinant enzyme; measured here: NNMT max response; stronger effect = lower value
Chain of Nicotinamide N-methyltransferase (Homo sapiens) (P40261 whole entry, looked up): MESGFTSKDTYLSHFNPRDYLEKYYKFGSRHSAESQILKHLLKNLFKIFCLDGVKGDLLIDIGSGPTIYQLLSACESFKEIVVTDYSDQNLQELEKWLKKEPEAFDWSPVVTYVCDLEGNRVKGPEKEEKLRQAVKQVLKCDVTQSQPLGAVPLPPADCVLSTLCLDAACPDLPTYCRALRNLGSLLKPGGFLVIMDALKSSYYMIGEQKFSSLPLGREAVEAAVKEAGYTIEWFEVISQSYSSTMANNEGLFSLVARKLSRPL

[4] = target: Phenylethanolamine N-methyltransferase (Homo sapiens) (UniProt P11086); details: MTase-Glo luminescence, SAH detection, recombinant enzyme; measured here: PNMT max response; stronger effect = lower value
Chain of Phenylethanolamine N-methyltransferase (Homo sapiens) (P11086 whole entry, looked up): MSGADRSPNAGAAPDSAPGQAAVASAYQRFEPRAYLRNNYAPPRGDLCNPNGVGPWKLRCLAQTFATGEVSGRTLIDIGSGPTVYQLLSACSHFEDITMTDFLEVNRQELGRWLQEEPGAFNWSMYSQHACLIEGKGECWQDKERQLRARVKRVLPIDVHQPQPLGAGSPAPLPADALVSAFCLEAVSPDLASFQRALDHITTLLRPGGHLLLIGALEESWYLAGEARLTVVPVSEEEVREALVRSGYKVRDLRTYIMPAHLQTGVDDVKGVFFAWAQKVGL
Potency means the concentration at half of the fitted maximal effect.

| SMILES | activity [1] [%] | activity change, negative = inhibition [2] | activity [3] [%] | activity [4] [%] | Potency [2] |
| --- | --- | --- | --- | --- | --- |
| O=C(NCc1ccc(Cl)cc1)c1ccc2c(=O)nc3c(-c4ccccc4F)n[nH]n3c2c1 | -4.08 | -1.1% | -14.9 | -19.4 | – |
| O=C(Nc1ccccc1)c1cnc2c(c1)N(C(=O)Cc1ccc(O)cc1)CCC2 | -2.13 | -4.86% [at 85.7 µM] | -4.08 | -3.63 | – |
| COc1ccc(NC(=O)C(C)(C)Oc2nn(CC3CC3)c3ccc(CN4CCCC4)cc23)cc1 | 8.52 | 9.81% | 5.5 | 9.18 | – |
| c1ccc(CO[C@H]2COCCN(c3nc4ccccc4o3)C2)cc1 | 1.17 | 2.9% [at 85.7 µM] | -5.26 | -0.271 | – |
| COc1ccc(-c2nnn3c2nc(N2CCOCC2)c2ccccc23)cc1 | -38.9 | – | -27.8 | -35.3 | 19.2 µM (active) |
| O=S(=O)(c1ccc(Br)cc1)c1nnn2c1nc(NCCc1c[nH]c3ccccc13)c1ccccc12 | -1.9 | -2.1% | -1.21 | -6.06 | – |
| CCC1Oc2ccc(NS(=O)(=O)c3ccc(Cl)cc3)cc2CN(Cc2ccc(F)cc2)C1=O (configuration not stated) | -6.43 | -14.3% | -24.1 | -6.42 | – |
| C[C@H]1CN(C(=O)c2nn(C)c3ccccc23)C[C@@H]1c1nc(-c2cccnc2)no1 | 15.6 | 7.54% | -94 | 7.38 | – |
| CC1CC(C)CN(S(=O)(=O)c2ccc3c(c2)oc(=O)n3CC(=O)Nc2ccc(F)cc2)C1 (configuration not stated) | 4.26 | 0% | -4.58 | -42.5 | – |
| COc1cc2c(cc1O)NC(=O)CC2c1cn[nH]c1-c1cc(C)ccc1C (configuration not stated) | -13.7 | 2.11% | -6.25 | -21.7 | – |
| Cc1ccc(Cn2c(=O)c3ccccc3n3c(CCC(=O)NCCN4CCCC4)nnc23)cc1 | -6.32 | -1.98% | -16.1 | -2.34 | – |
| COc1ccc(OC)c2c1cc1n2CC(C)(C(=O)NC2CCCCC2C)N(Cc2ccco2)C1=O (configuration not stated) | -9.78 | -6.29% | -25.6 | -10.3 | – |
| COCCn1ccc2c(C3=CCOCC3)nc(-c3cccc4[nH]ccc34)cc21 | -2.42 | -9.46% [at 85.7 µM] | -12.7 | -36.9 | – |
| COc1ccc(CN2C(=O)c3cc4ccccc4n3CC2(C)C(=O)NCc2ccccc2)cc1OC (configuration not stated) | 4.11 | 0% | -57.8 | 1.95 | – |
| Cc1cccc(-c2nnc3n(CCc4ccccc4)c(=O)c4ccccc4n23)c1 | -4.01 | – | -11.5 | -10 | inactive |
| c1ccc(CN2CCNc3cnc(Nc4ccc(N5CCOCC5)cc4)cc3C2)cc1 | -14.6 | -9.27% [at 85.7 µM] | -15 | -10.3 | – |
| CN(C)c1nc2c(c(N3C[C@@H](CN4CCCC4)[C@@H](CO)C3)n1)CCCC2 | 4.35 | 2.26% | 3.39 | 3.79 | – |
| Cn1cc2c3c(cccc31)CN(C(=O)c1ccccc1F)CC2 | -1.46 | 8.53% | -50.7 | -0.857 | – |
| O=C(c1cc(-c2ccccc2)n[nH]1)N1CCc2c(nc(-c3ccccc3)[nH]c2=O)C1 | 4.33 | 7.17% | 3.92 | 5.63 | – |
| COc1ccc(CCNC(=O)c2ccc3c(=O)[nH]c4c(C(=O)NCC5CCCO5)sc(=S)n4c3c2)cc1OC (configuration not stated) | -41.4 | – | -23.3 | -16.5 | 27.1 µM (active) |
| c1ccc(CCN2CCNc3cc(NCc4cccnc4)ncc3C2)cc1 | 2.5 | 1.95% [at 85.7 µM] | -5.35 | -6.38 | – |
| COc1ccc(CCN2C(=O)c3cc4occc4n3CC2(C)C(=O)NC2CCCCCC2)cc1OC (configuration not stated) | -3.67 | -1.83% | -64.2 | -5.31 | – |
| Cn1c(COc2cccc(CN3CCCC3)c2Cl)nnc1C1CC(N)C1 (configuration not stated) | 0.772 | -2.28% | -2.09 | -1.62 | – |
| Cc1ccc(C2Nc3c(ccc(C(=O)O)c3C)C3C=CCC32)cc1 (configuration not stated) | -3.41 | – | -1.48 | -1.34 | inactive |
| COc1ccc(-c2nnc3n(CCc4ccccc4)c(=O)c4ccccc4n23)c(OC)c1 | -4.93 | -5.05% | -9.89 | -5.15 | – |
| CCc1cccc(NC(=O)Cn2c(=O)oc3cc(S(=O)(=O)N4CC(C)CC(C)C4)ccc32)c1 (configuration not stated) | 3.4 | 0% | -6.52 | -59.2 | – |
| CC(=O)Nc1cc(-c2cc(C(=O)NCc3cccnc3)c3c(c2)N(C)CCO3)ccn1 | -17.6 | -8.39% [at 85.7 µM] | -4.98 | -28.5 | – |
| CCCCN(C)C(=O)c1c(C)sc2ccn(CCC)c(=O)c12 | -45.9 | – | -28.7 | -13.5 | 12.1 µM (active) |

— PubChem BioAssay (NCATS)
